One sequence from paper PMC7862700, “An all-to-all approach to the identification of sequence-specific readers for epigenetic DNA modifications on cytosine” can be followed below.

Common to all, as to test: DAPPL (digital affinity profiling via proximity ligation, sequencing); 10 mM Tris-HCl pH 7.5, 50 mM NaCl, 1 mM DTT, 4% glycerol, room temperature, 30 min; GST-TFs on glutathione beads, 16-mer random dsDNA library, 0.1% formaldehyde crosslink after washing; high values mean tight binding
Assay [1] concerns the target T1, FLI1 (Homo sapiens, UniProt Q01543 1-452).
T1 sequence: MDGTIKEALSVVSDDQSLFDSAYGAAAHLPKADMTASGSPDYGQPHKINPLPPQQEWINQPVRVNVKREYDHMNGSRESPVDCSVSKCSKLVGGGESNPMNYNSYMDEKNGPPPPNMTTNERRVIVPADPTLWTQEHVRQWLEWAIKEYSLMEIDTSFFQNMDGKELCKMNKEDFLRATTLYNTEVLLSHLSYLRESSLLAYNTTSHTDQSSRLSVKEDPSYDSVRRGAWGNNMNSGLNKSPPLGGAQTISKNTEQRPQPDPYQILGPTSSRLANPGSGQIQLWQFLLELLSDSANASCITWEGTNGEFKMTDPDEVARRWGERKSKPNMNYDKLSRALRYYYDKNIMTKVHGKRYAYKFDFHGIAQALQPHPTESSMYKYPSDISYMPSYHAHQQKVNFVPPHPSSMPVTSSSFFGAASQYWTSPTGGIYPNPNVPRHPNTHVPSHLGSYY
Conditions: protein: recombinant; tags: N-terminal GST; dsDNA, one strand shown. In a few lines: (§1)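 Sequencing on an Illumina NextSeq500 followed washing, crosslinking with 0.1% formaldehyde, proximity ligation (BsaI/T4 ligase, 1 h, 37 °C) and PCR amplification of pools that had been incubated for 30 min at room temperature with 200 nmole of a random double-stranded 16-mer DNA library in Tris/NaCl/DTT/glycerol buffer. Each pool held DNA-barcoded human transcription factors, expressed in yeast as GST fusions and captured on glutathione beads, plus a tag-only sample. Binding signal is a hexamer's read frequency for a factor divided by its frequency in the tag-only sample.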

The target of assay [2] is T2, ELK1 (Homo sapiens, UniProt P19419 1-428).
T2 sequence: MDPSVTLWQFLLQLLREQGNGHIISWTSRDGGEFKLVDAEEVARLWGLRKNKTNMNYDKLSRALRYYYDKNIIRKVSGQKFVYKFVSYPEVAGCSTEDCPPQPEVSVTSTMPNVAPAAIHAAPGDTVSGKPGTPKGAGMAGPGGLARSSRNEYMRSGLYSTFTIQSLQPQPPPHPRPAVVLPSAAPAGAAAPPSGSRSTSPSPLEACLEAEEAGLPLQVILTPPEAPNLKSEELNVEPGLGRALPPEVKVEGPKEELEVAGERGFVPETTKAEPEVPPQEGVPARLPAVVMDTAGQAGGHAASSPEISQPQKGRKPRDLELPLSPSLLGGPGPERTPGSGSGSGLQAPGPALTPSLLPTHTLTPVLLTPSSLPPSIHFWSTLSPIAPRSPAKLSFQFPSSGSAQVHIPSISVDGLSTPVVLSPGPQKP
Conditions: protein: recombinant; tags: N-terminal GST; dsDNA, one strand shown. The gist of the method: as §1

The target in assay [3] is T3, GABPA (Homo sapiens, UniProt Q06546 1-454).
T3 sequence: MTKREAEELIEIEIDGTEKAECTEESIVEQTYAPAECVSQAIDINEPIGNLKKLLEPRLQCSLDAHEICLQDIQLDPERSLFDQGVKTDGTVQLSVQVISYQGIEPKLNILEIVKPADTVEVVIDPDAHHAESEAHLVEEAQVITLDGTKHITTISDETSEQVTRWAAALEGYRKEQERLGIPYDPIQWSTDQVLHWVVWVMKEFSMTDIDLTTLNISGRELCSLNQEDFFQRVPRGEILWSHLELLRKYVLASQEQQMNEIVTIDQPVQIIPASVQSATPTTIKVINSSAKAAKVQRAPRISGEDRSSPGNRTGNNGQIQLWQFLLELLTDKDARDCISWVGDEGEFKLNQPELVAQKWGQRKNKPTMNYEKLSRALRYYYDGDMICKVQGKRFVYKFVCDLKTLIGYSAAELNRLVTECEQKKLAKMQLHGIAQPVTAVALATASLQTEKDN
To be noted: protein: recombinant; tags: N-terminal GST; dsDNA, one strand shown. The gist of the method: as §1

Assay [4] has as its target T4, ERG (Homo sapiens, UniProt P11308 1-479).
T4 sequence: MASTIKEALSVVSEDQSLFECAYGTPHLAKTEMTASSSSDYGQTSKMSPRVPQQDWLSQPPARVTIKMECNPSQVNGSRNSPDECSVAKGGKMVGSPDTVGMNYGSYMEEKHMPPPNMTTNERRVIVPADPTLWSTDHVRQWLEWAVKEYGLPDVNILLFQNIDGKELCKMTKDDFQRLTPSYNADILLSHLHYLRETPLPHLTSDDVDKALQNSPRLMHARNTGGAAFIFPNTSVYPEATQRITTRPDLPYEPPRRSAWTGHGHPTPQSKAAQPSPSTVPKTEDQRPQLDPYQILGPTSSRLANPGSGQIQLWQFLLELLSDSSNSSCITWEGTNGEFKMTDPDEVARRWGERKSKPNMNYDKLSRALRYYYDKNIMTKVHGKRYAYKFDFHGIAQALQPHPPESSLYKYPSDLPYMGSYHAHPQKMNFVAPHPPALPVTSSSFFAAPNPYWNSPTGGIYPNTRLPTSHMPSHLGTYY
To be noted: protein: recombinant; tags: N-terminal GST; dsDNA, one strand shown. The gist of the method: as §1

In assay [5] the target is ELF1 (Homo sapiens, UniProt P32519 1-619). To be noted: protein: recombinant; tags: N-terminal GST; dsDNA, one strand shown. The gist of the method: as §1
The target in assay [6] is T5, EHF (Homo sapiens, UniProt Q9NZC4 1-300).
T5 sequence: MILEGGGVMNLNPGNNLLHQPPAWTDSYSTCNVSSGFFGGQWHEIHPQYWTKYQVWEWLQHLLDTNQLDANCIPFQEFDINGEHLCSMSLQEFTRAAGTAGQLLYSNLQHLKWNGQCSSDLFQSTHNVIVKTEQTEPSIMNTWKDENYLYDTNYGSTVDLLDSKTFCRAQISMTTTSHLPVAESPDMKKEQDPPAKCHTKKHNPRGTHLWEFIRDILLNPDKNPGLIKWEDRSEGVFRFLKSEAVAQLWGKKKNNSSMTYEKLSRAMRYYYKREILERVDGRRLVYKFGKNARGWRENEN
To be noted: protein: recombinant; tags: N-terminal GST; dsDNA, one strand shown. In a few lines:
as §1

In assay [7] the target is SPI1 (Homo sapiens, UniProt P17947 1-270). Conditions: protein: recombinant; tags: N-terminal GST; dsDNA, one strand shown. In a few lines:
as §1

For assay [8], the target named is SPIB (Homo sapiens, UniProt Q01892 1-262). Conditions: protein: recombinant; tags: N-terminal GST; dsDNA, one strand shown. In a few lines:
as §1

The target in assay [9] is T6, ELK3 (Homo sapiens, UniProt P41970 1-407).
T6 sequence: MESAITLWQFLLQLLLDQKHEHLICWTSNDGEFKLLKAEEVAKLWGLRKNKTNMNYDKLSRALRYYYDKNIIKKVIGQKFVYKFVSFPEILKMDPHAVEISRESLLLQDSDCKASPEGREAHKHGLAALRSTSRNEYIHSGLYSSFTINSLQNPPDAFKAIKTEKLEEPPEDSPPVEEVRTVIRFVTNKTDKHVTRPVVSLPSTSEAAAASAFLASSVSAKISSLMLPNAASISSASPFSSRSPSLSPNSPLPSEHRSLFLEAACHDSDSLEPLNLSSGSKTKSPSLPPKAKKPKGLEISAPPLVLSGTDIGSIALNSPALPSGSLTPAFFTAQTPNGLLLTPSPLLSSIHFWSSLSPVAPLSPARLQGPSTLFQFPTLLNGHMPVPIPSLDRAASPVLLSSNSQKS
To be noted: protein: recombinant; tags: N-terminal GST; dsDNA, one strand shown. In a few lines: as §1

Assay [10] has as its target ETV5 (Homo sapiens, UniProt P41161 1-510). To be noted: protein: recombinant; tags: N-terminal GST; dsDNA, one strand shown. The gist of the method:
as §1

In assay [11] the target is HSF1 (Homo sapiens, UniProt Q00613 1-529). To be noted: protein: recombinant; tags: N-terminal GST; chain copies: 3; dsDNA, one strand shown. In a few lines: as §1
Assay [12] addresses T7, SPIC (Homo sapiens, UniProt Q8N5J4 1-248).
T7 sequence: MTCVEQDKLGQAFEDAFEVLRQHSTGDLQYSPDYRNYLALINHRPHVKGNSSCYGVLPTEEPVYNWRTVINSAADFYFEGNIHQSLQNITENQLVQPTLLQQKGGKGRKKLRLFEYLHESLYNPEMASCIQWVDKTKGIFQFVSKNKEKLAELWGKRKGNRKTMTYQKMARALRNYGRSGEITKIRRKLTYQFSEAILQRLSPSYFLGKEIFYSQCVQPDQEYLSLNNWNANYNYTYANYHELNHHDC
Conditions: protein: recombinant; tags: N-terminal GST; dsDNA, one strand shown. The gist of the method:
as §1

Assay [13] deals with ELF4 (Homo sapiens, UniProt Q99607 1-663). To be noted: protein: recombinant; tags: N-terminal GST; dsDNA, one strand shown. In a few lines: as §1
Assay [14] has as its target T8, ELK4 (Homo sapiens, UniProt P28324-2 1-405).
T8 sequence: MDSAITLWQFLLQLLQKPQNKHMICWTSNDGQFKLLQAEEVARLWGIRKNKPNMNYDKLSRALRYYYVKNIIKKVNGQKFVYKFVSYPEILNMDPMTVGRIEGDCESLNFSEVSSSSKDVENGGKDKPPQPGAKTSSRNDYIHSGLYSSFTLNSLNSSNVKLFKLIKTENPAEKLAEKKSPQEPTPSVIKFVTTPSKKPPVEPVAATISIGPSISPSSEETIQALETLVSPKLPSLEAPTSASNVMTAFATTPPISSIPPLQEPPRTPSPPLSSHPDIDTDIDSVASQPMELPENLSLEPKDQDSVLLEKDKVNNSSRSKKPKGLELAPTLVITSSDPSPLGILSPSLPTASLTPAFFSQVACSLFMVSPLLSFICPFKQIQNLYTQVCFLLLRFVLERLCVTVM
Conditions: protein: recombinant; tags: N-terminal GST; dsDNA, one strand shown. In a few lines: as §1

For assay [15], the target named is T9, ETV2 (Homo sapiens, UniProt O00321 1-342).
T9 sequence: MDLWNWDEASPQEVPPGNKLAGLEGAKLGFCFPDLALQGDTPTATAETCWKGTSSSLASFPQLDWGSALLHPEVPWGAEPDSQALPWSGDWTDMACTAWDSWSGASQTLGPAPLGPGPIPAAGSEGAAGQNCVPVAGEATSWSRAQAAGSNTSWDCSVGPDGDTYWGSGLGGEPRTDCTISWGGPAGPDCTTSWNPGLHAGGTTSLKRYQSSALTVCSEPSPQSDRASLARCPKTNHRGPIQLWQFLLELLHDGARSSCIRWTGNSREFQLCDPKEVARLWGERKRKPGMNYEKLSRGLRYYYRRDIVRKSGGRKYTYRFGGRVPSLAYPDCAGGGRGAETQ
To be noted: protein: recombinant; tags: N-terminal GST; dsDNA, one strand shown. The gist of the method:
as §1

The target of assay [16] is T10, ELF3 (Homo sapiens, UniProt P78545 1-371).
T10 sequence: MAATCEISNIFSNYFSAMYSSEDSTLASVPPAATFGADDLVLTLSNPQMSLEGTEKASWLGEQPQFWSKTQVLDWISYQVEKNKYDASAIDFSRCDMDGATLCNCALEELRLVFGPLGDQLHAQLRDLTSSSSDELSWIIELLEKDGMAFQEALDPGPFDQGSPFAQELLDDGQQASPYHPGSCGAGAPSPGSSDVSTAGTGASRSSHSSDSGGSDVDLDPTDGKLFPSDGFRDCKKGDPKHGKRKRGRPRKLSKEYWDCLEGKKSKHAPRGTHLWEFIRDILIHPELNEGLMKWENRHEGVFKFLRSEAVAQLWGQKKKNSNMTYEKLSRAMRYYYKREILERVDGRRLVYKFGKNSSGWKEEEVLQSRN
Conditions: protein: recombinant; tags: N-terminal GST; dsDNA, one strand shown. The gist of the method: as §1

Assay [17] concerns the target ETV1 (Homo sapiens, UniProt P50549 1-477). Conditions: protein: recombinant; tags: N-terminal GST; dsDNA, one strand shown. The gist of the method:
as §1

ETV5, sequence (P41161 whole entry): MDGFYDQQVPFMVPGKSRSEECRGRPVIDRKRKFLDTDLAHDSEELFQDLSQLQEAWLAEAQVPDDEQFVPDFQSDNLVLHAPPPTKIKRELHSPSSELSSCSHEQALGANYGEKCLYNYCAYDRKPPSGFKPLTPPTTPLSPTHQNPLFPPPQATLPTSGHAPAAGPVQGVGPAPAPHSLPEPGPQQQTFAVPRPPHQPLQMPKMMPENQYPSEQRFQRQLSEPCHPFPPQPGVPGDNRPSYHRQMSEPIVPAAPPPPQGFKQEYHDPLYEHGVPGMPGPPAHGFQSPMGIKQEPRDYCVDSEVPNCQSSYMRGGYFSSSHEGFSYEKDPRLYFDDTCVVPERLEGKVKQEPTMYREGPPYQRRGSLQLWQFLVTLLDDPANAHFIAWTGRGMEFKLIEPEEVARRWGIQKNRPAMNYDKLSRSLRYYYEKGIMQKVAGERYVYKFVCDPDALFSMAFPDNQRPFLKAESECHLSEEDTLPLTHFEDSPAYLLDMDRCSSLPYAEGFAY
ELF1, sequence (P32519 whole entry): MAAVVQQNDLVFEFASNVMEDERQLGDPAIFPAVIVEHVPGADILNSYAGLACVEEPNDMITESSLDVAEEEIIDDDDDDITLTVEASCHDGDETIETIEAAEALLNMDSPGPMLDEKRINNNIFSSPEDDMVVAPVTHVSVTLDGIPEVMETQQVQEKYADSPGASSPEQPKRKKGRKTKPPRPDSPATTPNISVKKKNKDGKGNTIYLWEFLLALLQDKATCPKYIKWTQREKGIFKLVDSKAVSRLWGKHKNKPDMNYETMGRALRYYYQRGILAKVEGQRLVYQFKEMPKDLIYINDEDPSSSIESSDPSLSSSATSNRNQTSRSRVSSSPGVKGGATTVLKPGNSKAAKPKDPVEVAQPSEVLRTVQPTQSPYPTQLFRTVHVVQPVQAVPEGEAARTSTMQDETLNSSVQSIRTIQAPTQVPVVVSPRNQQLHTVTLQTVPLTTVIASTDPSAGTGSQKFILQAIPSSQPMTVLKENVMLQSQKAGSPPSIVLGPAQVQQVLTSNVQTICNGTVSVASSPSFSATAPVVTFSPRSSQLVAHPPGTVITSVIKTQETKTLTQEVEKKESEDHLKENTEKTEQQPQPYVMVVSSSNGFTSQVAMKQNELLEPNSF
SPIB, sequence (Q01892 whole entry): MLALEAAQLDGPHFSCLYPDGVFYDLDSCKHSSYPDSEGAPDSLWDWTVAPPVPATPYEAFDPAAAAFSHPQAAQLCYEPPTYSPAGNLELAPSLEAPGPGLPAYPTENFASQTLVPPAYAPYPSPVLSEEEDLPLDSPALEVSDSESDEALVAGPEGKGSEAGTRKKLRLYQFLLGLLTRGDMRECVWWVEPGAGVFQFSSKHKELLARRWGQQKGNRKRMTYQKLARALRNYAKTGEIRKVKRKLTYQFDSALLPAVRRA
ETV1, sequence (P50549 whole entry): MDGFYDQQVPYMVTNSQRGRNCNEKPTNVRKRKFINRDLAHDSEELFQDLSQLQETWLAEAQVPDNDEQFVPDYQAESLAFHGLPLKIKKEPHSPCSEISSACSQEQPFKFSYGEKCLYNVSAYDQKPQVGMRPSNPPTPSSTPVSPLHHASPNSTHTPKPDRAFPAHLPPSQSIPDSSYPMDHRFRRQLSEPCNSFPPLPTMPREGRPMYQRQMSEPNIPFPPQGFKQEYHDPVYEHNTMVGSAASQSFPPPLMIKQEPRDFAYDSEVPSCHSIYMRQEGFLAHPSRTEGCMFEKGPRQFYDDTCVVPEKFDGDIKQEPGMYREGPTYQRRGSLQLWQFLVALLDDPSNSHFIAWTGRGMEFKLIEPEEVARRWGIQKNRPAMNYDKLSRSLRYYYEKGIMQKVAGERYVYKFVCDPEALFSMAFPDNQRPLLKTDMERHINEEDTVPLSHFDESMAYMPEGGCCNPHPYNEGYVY
ELF4, sequence (Q99607 whole entry): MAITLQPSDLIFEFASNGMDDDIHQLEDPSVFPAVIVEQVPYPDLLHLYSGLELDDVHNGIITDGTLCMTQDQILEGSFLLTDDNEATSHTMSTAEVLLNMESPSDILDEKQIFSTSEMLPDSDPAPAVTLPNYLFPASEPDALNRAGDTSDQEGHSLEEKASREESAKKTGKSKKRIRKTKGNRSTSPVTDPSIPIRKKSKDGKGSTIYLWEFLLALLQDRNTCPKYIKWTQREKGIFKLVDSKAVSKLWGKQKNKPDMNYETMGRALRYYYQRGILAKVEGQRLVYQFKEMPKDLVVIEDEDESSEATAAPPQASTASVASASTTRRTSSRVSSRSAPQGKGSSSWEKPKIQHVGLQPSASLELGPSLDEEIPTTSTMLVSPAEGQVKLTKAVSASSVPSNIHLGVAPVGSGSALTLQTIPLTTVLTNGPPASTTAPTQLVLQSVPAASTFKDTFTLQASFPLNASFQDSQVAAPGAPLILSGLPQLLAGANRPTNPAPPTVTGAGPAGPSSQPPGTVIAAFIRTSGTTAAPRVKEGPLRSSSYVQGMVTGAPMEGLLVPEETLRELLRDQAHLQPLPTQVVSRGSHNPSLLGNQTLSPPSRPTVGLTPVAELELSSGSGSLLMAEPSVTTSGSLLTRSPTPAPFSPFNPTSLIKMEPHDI
HSF1, sequence (Q00613 whole entry): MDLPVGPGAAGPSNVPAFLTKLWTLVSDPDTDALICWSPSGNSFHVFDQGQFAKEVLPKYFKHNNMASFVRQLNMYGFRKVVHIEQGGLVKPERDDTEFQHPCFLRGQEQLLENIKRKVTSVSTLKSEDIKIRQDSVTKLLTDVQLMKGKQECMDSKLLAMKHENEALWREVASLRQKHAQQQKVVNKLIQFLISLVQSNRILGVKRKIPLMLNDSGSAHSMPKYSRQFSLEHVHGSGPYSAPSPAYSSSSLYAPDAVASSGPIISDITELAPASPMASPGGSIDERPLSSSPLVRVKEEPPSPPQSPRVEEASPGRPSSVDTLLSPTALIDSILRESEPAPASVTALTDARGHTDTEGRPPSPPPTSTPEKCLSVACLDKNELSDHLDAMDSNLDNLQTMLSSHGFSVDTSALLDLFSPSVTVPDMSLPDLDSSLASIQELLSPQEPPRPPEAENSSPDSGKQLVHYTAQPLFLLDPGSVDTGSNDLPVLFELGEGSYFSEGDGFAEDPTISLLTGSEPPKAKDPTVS

For the sequence TGGTAG, the binding signal in assay [1] was 1.1 fold enrichment (6-mer frequency, TF over GST control); in [2] it was 1.02 fold enrichment (6-mer frequency, TF over GST control); in assay [3] it was 1.08 fold enrichment (6-mer frequency, TF over GST control); in assay [4] it was 1 fold enrichment (6-mer frequency, TF over GST control); in assay [5], 1.05 fold enrichment (6-mer frequency, TF over GST control); in assay [6], 1.11 fold enrichment (6-mer frequency, TF over GST control). In addition, the binding signal in assay [7] was 1.03 fold enrichment (6-mer frequency, TF over GST control); in assay [8], 1.15 fold enrichment (6-mer frequency, TF over GST control); in [9] it was 1.11 fold enrichment (6-mer frequency, TF over GST control); in [10], 1.07 fold enrichment (6-mer frequency, TF over GST control); in assay [11] it was 1.06 fold enrichment (6-mer frequency, TF over GST control); in [12], 1.08 fold enrichment (6-mer frequency, TF over GST control). Also, the binding signal in assay [13] was 1.11 fold enrichment (6-mer frequency, TF over GST control); in [14], 1.37 fold enrichment (6-mer frequency, TF over GST control); in assay [15] it was 1.04 fold enrichment (6-mer frequency, TF over GST control); in assay [16], 1.13 fold enrichment (6-mer frequency, TF over GST control); in [17], 1.05 fold enrichment (6-mer frequency, TF over GST control).
